# Assay outcomes from PubChem BioAssay.
# In the library only some 3.5% were active in any assay of this set; here they are far more common.
# MITF primary: MITF inhibitors, primary screen, biochemical, AlphaScreen, human; Microphthalmia-associated transcription factor (Homo sapiens), O75030; AlphaScreen MITF homodimerization, bead proximity signal; inhibition, % at 2.6 µM; 650,000 compounds, 0.91% hits; AID 1259374, 2018; in the data active = inhibition above about 50%;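 also: 0% = vehicle wells with protein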
# Target sequence (O75030 whole entry, looked up): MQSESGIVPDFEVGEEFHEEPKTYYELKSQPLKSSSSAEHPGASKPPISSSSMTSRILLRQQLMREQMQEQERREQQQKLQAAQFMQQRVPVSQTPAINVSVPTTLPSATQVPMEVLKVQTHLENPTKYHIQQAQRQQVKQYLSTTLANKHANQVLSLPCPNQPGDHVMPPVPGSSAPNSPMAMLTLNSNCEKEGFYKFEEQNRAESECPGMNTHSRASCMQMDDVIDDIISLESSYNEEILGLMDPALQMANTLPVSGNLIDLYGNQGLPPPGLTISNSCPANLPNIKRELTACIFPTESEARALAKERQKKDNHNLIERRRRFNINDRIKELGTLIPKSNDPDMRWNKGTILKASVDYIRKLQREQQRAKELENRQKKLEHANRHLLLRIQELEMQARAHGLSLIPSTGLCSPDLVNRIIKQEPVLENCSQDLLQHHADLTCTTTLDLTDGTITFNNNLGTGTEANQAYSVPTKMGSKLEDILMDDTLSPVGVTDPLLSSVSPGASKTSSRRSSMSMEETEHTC
# TEAD-YAP inh: TEAD-YAP interaction inhibition, primary screen, TEAD-YAP interaction inhibitor project, luminescence, HEK-TIYL cells. TEAD-Gal4/YAP UAS-luciferase luminescence. inhibition, % at 9.12 µM. 640,000 compounds, 1.4% hits; in the data active = inhibition above about 32%;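 also: 0% = median of test compound wells and 100% = reference inhibitor wells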
# FBW7 activator: FBW7 E3 ligase activators, primary screen, biochemical, AlphaScreen, human | AlphaScreen FBW7–phospho-cyclin E peptide binding, activator screen | normalized activity (activation), % at 26.1 µM | AID 1259310, 2017 | F-box/WD repeat-containing protein 7 (Homo sapiens), Q969H0 | 650,000 compounds, 0.13% hits; in the data active = normalized activity above about 1.9%;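 also: purified mutant Fbw7 with reduced substrate affinity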
# GPR151 ag: activators of human GPR151, primary screen, cell-based, PathHunter beta-arrestin, luminescence. G-protein coupled receptor 151 (Homo sapiens), Q8TDV0. PathHunter beta-arrestin GPR151 cells. activation, % at 11.2 µM. 650,000 compounds, 1% hits. AID 1508602, 2020; in the data active = activation above about 4.9%;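 also: 0% = median of compound wells and 100% = cells with positive control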
# MITF inh conf: MITF inhibitors, retest of hits, confirmation, biochemical, AlphaScreen, triplicate | shares compounds with MITF primary | AlphaScreen MITF homodimerization, biotin/His-MITF beads | inhibition, % at 2.6 µM | 4,700 compounds, 16% hits | AID 1259372, 2018;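 active = inhibition above a cutoff derived from the DMSO control wells, cut at about 28% in these data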;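 also: 0% = MITF dimer wells with DMSO only; inhibitors lower the bead chemiluminescence by keeping MITF from dimerizing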
# AlphaScreen intf2: AlphaScreen optical interference compounds, counter-screen for MITF inhibitor project, biochemical, triplicate. 4,700 compounds, 7.6% hits. AID 1259376, 2018. shares compounds with MITF primary. inhibition, % at 2.6 µM. LysRS AlphaScreen counterscreen, signal interference;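 active = inhibition above a cutoff derived from the DMSO control wells, cut at about 30% in these data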
# * = called active by the depositor; · = not tested or not shown.
SMILES,MITF primary,TEAD-YAP inh,FBW7 activator,GPR151 ag,MITF inh conf,AlphaScreen intf2
CS(=O)(=O)C1=NN2C(=N)/C(=C\c3ccc(Br)cc3)C(=O)N=C2S1,2,-17,0,-2,·,·
C/C=C/c1ccc(OCCCCN2CCN(CC)CC2)c(OC)c1,74*,7,0,-2,7,13
CC(C)(C)C(=O)COC(=O)/C=C/c1ccc(I)o1,32,12,0,1,·,·
c1ccc(CN2CCN(Cc3ccc4c(c3)OCO4)CC2)nc1,63*,0,0,1,-7,-1
CCN(CC)CCCNCc1c(F)cccc1Cl,57*,-3,0,1,19,8
Cc1nnc(SCC(=O)N2CCCCC2)n(N)c1=O,10,5,0,-1,·,·
CC(=O)N[C@H]1[C@H](Oc2ccc(Cl)cc2Cl)O[C@H](CO)[C@@H](O)[C@@H]1O,-5,-2,0,1,·,·
CCCc1cc(=O)[nH]c(-n2nc(C)cc2NC(=O)C2CC2)n1,12,12,0,0,·,·
COc1cc(CN2CCN(Cc3cccc4ccccc34)CC2)cc(OC)c1,74*,9,0,-1,-11,4
C/C(=N\N=C(/N)SC1CC(=O)N(c2ccc(Cl)cc2)C1=O)c1ccc(F)cc1 (stereo unspecified),2,11,0,1,·,·
Nc1c(C(=O)Nc2ccc(Oc3ccccc3)cc2)nnn1Cc1ccccc1,-7,-12,0,2,·,·
O=C(Nc1ccc(CN2CCN(c3ccccn3)CC2)cc1)C1CCCCC1,11,-35,0,1,·,·
Cc1ccc(-n2c(O)c(C=Nc3ccc(N4CCOCC4)cc3)c(=O)[nH]c2=O)cc1Cl,10,-6,0,-1,·,·
CCOc1ccc2nc(N=C(NC(=O)c3ccccc3)NC(=O)c3ccccc3)nc(C)c2c1,71*,-10,0,0,-2,11
CC(=O)N1CCc2cc(Br)cc(S(=O)(=O)Nc3cccc(Cl)c3)c21,-11,4,0,-1,·,·
CCOc1ccc2ncc(C(=O)c3ccc(OC)cc3)c(N3CCOCC3)c2c1,10,-12,0,-1,·,·
OCCOCCN1CCN(Cc2ccc(F)c(Br)c2)CC1,81*,4,0,1,-12,0
CCCCNc1nc(-c2cc(OC)ccc2OC)cs1,59*,3,0,-1,8,11
CCOc1ccc(C(=O)NC(=S)Nc2ccc(S(N)(=O)=O)cc2)cc1,53*,10,1,-1,-10,-7
O=c1[nH]c(CN(CCO)Cc2nc3sccc3c(=O)[nH]2)nc2sccc12,78*,6,0,0,47*,100*
Cc1ccc(-c2csc3nc(CNCCN(C)C)[nH]c(=O)c23)cc1,96*,0,-1,3,16,83*
O=C(Nc1ccnn1C1CCN(Cc2ccc(F)cc2)CC1)C1CCCC1,15,-2,0,-1,·,·
O=C(CCN1C(=O)c2ccc([N+](=O)[O-])cc2C1=O)Nc1cc(Cl)ccc1O,4,2,0,0,·,·
Cc1cc(C)cc(Cn2c(NCCCN3CCOCC3)cc(=O)n(C)c2=O)c1,70*,-6,0,1,11,19
O=C1CCCN1CCCn1c(=S)[nH]c2cc3ccccc3cc2c1=O,66*,1,0,-1,0,17
SMILES,MITF primary,TEAD-YAP inh,FBW7 activator,GPR151 ag,MITF inh conf,AlphaScreen intf2
O=[N+]([O-])c1ccccc1N1CCN(S(=O)(=O)c2ccc3ccccc3c2)CC1,1,6,0,3,·,·
Fc1cccc(CN2CCN(Cc3ccccn3)CC2)c1,71*,-6,0,0,11,25
O=C(Nc1ccc(NC(=O)c2cccs2)cc1)c1ccco1,76*,-47,0,-3,-3,-4
CC1=CC(C)(C)N2C(=O)C(=O)c3cc(OS(=O)(=O)c4ccc(C)cc4)cc1c32,32,12,-1,0,·,·
O=S(=O)(/C=C/c1ccccc1)N1CCN(CC(O)COc2ccccc2F)CC1 (stereo unspecified),60*,2,0,-1,2,8
C=CCc1cccc(OC)c1OCCOCCn1ccnc1,54*,-7,0,0,-1,7
Cc1ccc(C)c(C(=O)Nc2ccccc2F)c1,84*,-4,0,-1,14,7
Clc1c(OCCCN2CCNCC2)ccc2ccccc12,51*,-22,0,1,-13,-7
COc1ccc(-c2noc(N3CCCC(C(=O)N4CCCc5ccccc54)C3)n2)cc1 (stereo unspecified),0,17,0,4,·,·
O=C(CNC12CC3CC(CC(C3)C1)C2)N1CCc2ccccc21,4,4,0,0,·,·
Cc1ccc2cc(CN(CCO)C(=O)c3ccc(Cl)cc3)c(=O)[nH]c2c1,54*,-10,0,-1,22,9
Cc1ccc(C(=O)/C=C/c2ccc(Br)o2)o1,67*,-8,-1,-1,21,-1
COC(=O)c1ccc(NC(=O)CCc2nc3cccnc3n2-c2ccccc2)cc1,-20,-2,0,-1,·,·
COc1cc2c(cc1O)CCC1C2CC[C@@]2(C)C1CC[C@@H]2O (stereo partly specified),12,·,0,0,·,·
N/C(=N\OC(=O)c1ccccc1)c1ccc(Cn2cc(C(F)(F)F)ccc2=O)cc1,54*,2,0,0,10,12
Oc1c(Cl)cc(Cl)c2cccnc12,-4,2,0,-1,·,·
CN(C)CCCN1C(=O)C(=O)/C(=C(\O)c2ccccc2)C1c1ccco1 (stereo unspecified),75*,-1,0,0,-4,-12
Oc1ccc(F)cc1C1=NNC(c2cc(Cl)cc3c2OCOC3)C1 (stereo unspecified),-2,-10,0,0,·,·
O=C(CSc1nc2ccccc2[nH]1)c1cccc([N+](=O)[O-])c1,18,5,1,-1,·,·
COc1cc(OC)c(OC)cc1CN1CCN(C2CCCCC2)CC1,67*,5,0,1,-2,-7
COc1ccc(S(=O)(=O)Oc2cccc(C=C3C(=O)NC(=S)NC3=O)c2)cc1,5,6,1,-1,·,·
COC(=O)C1=C(C)NC2=C(C(=O)CC(c3cccs3)C2)C1c1cccc(OC)c1 (stereo unspecified),-4,22,0,3,·,·
Cc1nc(NCc2c(C)nn(C)c2Cl)sc1-c1ccn(C2CCOC2)n1 (stereo unspecified),54*,3,0,2,4,-3
COc1ccc(S(=O)(=O)CCC(=O)Nc2nc3ccc(OC)cc3s2)cc1,54*,-19,0,1,28*,-4
Cc1cnc(CNc2cc(-c3ccccn3)nc(-c3ccccn3)n2)nc1,110*,16,-1,1,115*,100*
